Measured values as given in PubChem BioAssay AID488852 (National Center for Advancing Translational Sciences (NCATS), 2010).
Active and inactive are the calls of the source. The call rests on the fitted dose curve; in most records, active means well fitted curve in the direction sought with a large enough effect; inconclusive means small, poorly fitted or top-dose-only effect, or another doubt; inactive means no such curve, though single readings can be large or run the other way.

molecular target: Lysosomal acid glucosylceramidase (Homo sapiens) (UniProt P04062); assay: qHTS Assay for Inhibitors and Activators of N370S glucocerebrosidase as a Potential Chaperone Treatment of Gaucher Disease: Activity in N370S Spleen Homogenate Confirmation Using Alternate Substrate for Probe SAR; details: N370S patient spleen homogenate, resorufin-glucoside fluorescence; series mostly up to 57.5 µM; activity change, negative = inhibition: at the top concentration
Sequence (P04062 whole entry N409S): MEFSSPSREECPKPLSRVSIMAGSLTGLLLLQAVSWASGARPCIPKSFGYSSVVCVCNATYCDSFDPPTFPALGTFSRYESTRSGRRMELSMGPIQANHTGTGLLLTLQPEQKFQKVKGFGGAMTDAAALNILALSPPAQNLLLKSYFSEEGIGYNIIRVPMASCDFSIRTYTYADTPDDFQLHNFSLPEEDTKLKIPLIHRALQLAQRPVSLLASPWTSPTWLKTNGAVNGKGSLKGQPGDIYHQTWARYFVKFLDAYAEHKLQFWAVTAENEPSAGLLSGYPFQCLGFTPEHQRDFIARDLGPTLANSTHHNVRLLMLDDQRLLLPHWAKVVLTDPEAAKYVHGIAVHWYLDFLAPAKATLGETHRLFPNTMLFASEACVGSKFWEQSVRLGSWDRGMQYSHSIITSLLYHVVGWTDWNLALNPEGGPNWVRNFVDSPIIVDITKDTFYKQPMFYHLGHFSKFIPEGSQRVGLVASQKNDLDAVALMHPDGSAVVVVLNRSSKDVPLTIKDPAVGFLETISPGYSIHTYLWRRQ
Excerpt: NIH Chemical Genomics Center [NCGC] NIH Molecular Libraries Probe Production Centers Network [MLPCN] MLPCN Grant: MH086442-01 Assay Submitter (PI): Wei Zheng Glucocerebrosidase (GC) catalyzes the hydrolysis of beta-glucocerebroside to glucose and ceramide in lysosomes. Mutations in the glucocerebrosidase gene result in Gaucher disease, an autosomal recessive lysosomal storage disorder. Many of the mutations encountered in patients with Gaucher disease are missense alterations that may cause misfolding, decreased stability and/or mistrafficking of this lysosomal protein. […] These inhibitors include iminosugar analogs and three non-iminosugar inhibitors identified from a previous HTS of 62,000 compounds with the wild type recombinant enzyme. However, the enhancement of enzyme activity by the chaperone action of an enzyme inhibitor must be balanced against the direct inhibition of the enzyme. An enzyme activator could also function as a chaperone by binding to the enzyme and helping to correct its misfolding and mistrafficking. While activators for GC have not yet been identified, they may have better therapeutic potential than inhibitors. Therefore the discovery and development of chemical activators may provide a new strategy for the chaperone therapy. We have optimized a new assay using N370S mutant GC derived from the spleen of a Gaucher patient. […] In addition, the MLPCN compound library has expanded, which increases the chance of finding new and better probes. This confirmation assay tests for compound activity in spleen homogenate from a patient homozygous for the N370S mutation using an alternate resorufin-based substrate.
NCGC Assay Protocol Summary: This is a fluorogenic enzyme assay with resorufin-beta-D-glucopyranoside as the substrate and mutant N370S glucocerebrosidase from human spleen homogenate as the enzyme preparation. Upon the hydrolysis of this fluorogenic substrate, the resulting product, […] which can be detected by a standard fluorescence plate reader. Data were normalized to the controls for basal activity (without enzyme) and 100% activity (with enzyme). The AC50 values were determined from concentration-response data modeled with the standard Hill equation. Assay buffer: 50 mM citric acid (titrated with potassium phosphate to pH 5.0), 100 mM potassium chloride, 10 mM sodium chloride, 1 mM magnesium chloride, 0.01% Tween-20. 1536-well assay protocol: (1) Add 2 ul/well of spleen homogenate (27 ug final) (2) Add 23 nL compounds in DMSO solution. The final titration was 0.5 nM to 58 uM. (3) Add 2 ul of substrate (1 mM final) (4) Incubate at 37C for 40 min. (5) Add 2 ul stop solution (1M NaOH and 1M Glycine mixture, pH 10) (6) Detect the assay plate in a ViewLux plate reader (PerkinElmer) with Ex=365 nm and Em=440nm. Keywords: Glucocerebrosidase, beta-glucosidase, Gaucher Disease, pharmacological chaperone, chaperone therapy, high throughput screening, glucocerebrosidase inhibitor, MLSMR, MLSCN, NIH Roadmap, qHTS and NCGC

Row | SMILES | activity change, negative = inhibition | outcome
1 | COc1ccc(NC(=O)c2cnn3c(C)cc(C)nc23)cc1 | -0.21% (inactive) | 
2 | Cc1cc(C)n2ncc(C(=O)Nc3ccc(C)c(C)c3)c2n1 | 0.0219% (inactive) | 
3 | COc1ccc(NC(=O)c2cnn3c(C)cc(C)nc23)cc1Cl | -14.1% (inactive) | 
4 | CNC(=O)c1cnn2c(C)cc(C)nc12 | -0.211% (inactive) | 
5 | COc1cc(NC(=O)c2cnn3c(C)cc(C)nc23)cc(OC)c1OC | 0.0219% (inactive) | 
6 | Cc1cc(C)n2ncc(C(=O)Nc3ccc4c(c3)OCO4)c2n1 | 0.0219% (inactive) | 
7 | Cc1cc(C)n2ncc(C(=O)Nc3ccc4c(c3)CCC4)c2n1 | -0.211% (inactive) | 
8 | COc1ccc(NC(=O)c2cnn3c(C)cc(C)nc23)cc1OC | 0.0219% (inactive) | 
9 | Cc1cc(C)n2ncc(C(=O)Nc3ccc(C(F)(F)F)cc3)c2n1 | 23.7% (inactive) | 
10 | Cc1cc(C)n2ncc(C(=O)Nc3ccncc3)c2n1 | 0.0344% (inactive) | 
11 | Cc1ccc(NC(=O)c2cnn3c(C)cc(C)nc23)c(C)c1 | -0.21% (inactive) | 
12 | Cc1cc(C)n2ncc(C(=O)Nc3cccc(C(F)(F)F)c3)c2n1 | 0.0219% (inactive) | 
13 | O=C(Nc1cnn(Cc2ccc(F)cc2)c1)c1cnn2c(C(F)F)cc(-c3ccccc3)nc12 | 0.0344% (inactive) | 
14 | Cc1cc(C)n2ncc(C(=O)NCC(C)C)c2n1 | -0.211% (inactive) | 
15 | Cc1ccc(NC(=O)c2cnn3c(C)cc(C)nc23)cc1 | -0.21% (inactive) | 
16 | Cc1cc(C)n2ncc(C(=O)NC3CCCCC3)c2n1 | -0.211% (inactive) | 
17 | CC(=O)Nc1ccc(NC(=O)c2cnn3c(C)cc(C)nc23)cc1 | -24.9% (inactive) | 
18 | Cc1cc(C)n2ncc(C(=O)NCc3ccco3)c2n1 | 0.0344% (inactive) | 
19 | CC(=O)Nc1ccccc1NC(=O)c1cnn2c(C)cc(C)nc12 | -23.8% (inactive) | 

Row | SMILES | activity change, negative = inhibition | outcome
20 | Cc1cc(C)n2ncc(C(=O)NC3CCC(C(C)(C)C)CC3)c2n1 (configuration not stated) |  | inactive
21 | Cc1cc(C)n2ncc(C(=O)Nc3ccc4c(c3)OCCO4)c2n1 | 0.0219% (inactive) | 
22 | Cc1cc(C)n2ncc(C(=O)Nc3ccc(S(C)(=O)=O)cc3)c2n1 | 0.0344% (inactive) | 
23 | CCc1ccc(NC(=O)c2cnn3c(C)cc(C)nc23)cc1 | -0.211% (inactive) | 
24 | Cc1cc(C)n2ncc(C(=O)Nc3ccc(C#N)cc3)c2n1 | -24.2% (inactive) | 
25 | Cc1cc(C)n2ncc(C(=O)Nc3ccc(Br)cc3)c2n1 | 16.8% (inactive) | 
26 | Cc1cc(C)n2ncc(C(=O)Nc3ccccc3C)c2n1 | -15.4% (inactive) | 
27 | CC(=O)c1cccc(NC(=O)c2cnn3c(C)cc(C)nc23)c1 | 17.3% (inactive) | 
28 | Cc1cc(C)n2ncc(C(=O)N3CCCC3)c2n1 | -0.211% (inactive) | 
29 | COc1ccc(NC(=O)c2cnn3c(C)cc(C)nc23)cc1F | 22.7% (inactive) | 
30 | CC(=O)c1ccc(NC(=O)c2cnn3c(C)cc(C)nc23)cc1 | 0.0219% (inactive) | 
31 | Cc1cc(C)n2ncc(C(=O)Nc3ccc(C(C)(C)C)cc3)c2n1 | -0.21% (inactive) | 
32 | Cc1cccc(NC(=O)c2cnn3c(C)cc(C)nc23)c1 | -0.21% (inactive) | 
33 | Cc1cc(C)n2ncc(C(=O)Nc3ccccc3)c2n1 | -18.7% (inactive) | 
34 | Cc1cc(C)n2ncc(C(=O)Nc3cccc(C#N)c3)c2n1 | -0.211% [at 19 µM] (inactive) | 
35 | Cc1cc(C)n2ncc(C(=O)NCc3ccccc3)c2n1 | -24.6% (inactive) | 
36 | Cc1cc(C)n2ncc(C(=O)NC(C)C)c2n1 | -22.2% (inactive) | 
37 | C#Cc1ccc(NC(=O)c2cnn3c(C)cc(C)nc23)cc1 | 20.9% (inactive) | 
